Our source for the composite z-score and z-score values is PubChem BioAssay.

The source made the active and inactive calls.

The nature of assay [1]: small molecules captured by biotinylated probe aFSTL3 – biochemical, small-molecule microarray, fluorescence 635/667, stem cell growth factor project, primary screen (AID 1064).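 Note: measures binding of the biotinylated anti-FSTL3 antibody to printed compounds.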 The settings on record: higher = more signal.
Assay [2] is described as follows: binders from COS7 lysate, DM2A8 probe, primary screen, torsin A project, cell lysate, small-molecule microarray, fluorescence 635/667 (AID 1065). As to conditions: higher = more signal, COS7 lysate expressing mutant human TOR1A.
Assay [3] in a line: small molecules captured by biotinylated probe aFGF2 – biochemical, small-molecule microarray, fluorescence 635/667, stem cell growth factor project, primary screen (AID 1067).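 Note: measures binding of biotinylated aFGF2 protein to printed compounds on slides; z-score merges feature fluorescence and signal-to-noise across triplicate slides.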 The settings on record: higher = more signal.
The nature of assay [4]: small molecules captured by biotinylated probe aFGF10 – biochemical, small-molecule microarray, fluorescence 635/667, stem cell growth factor project, primary screen (AID 1071).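 Note: score merges 667 nm spot intensity and signal to noise from triplicate slides.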 The settings on record: higher = more signal.
Assay [5] has as its target Neurogenic locus notch homolog protein 2 (Homo sapiens) (UniProt Q04721). Put plainly: small molecules binding Notch2 protein – biochemical, small-molecule microarray, 635 nm fluorescence, stem cell growth factors, primary screen (AID 1073). As to conditions: higher = more signal.
For assay [6], the target named is Pro-neuregulin-1, membrane-bound isoform (Homo sapiens) (UniProt Q02297). Put plainly: small molecules binding neuregulin-1 protein – biochemical, small-molecule microarray, fluorescence 635/667, psychiatric disease protein project, primary screen (AID 1075).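 Note: score combines 667 nm spot fluorescence with signal to noise.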 As to conditions: NRG1 binding, 635 nm fluorescence, higher = more signal.
The subject of assay [7] is Neuregulin-1 EGF-like domain. Put plainly: small molecules binding NRG1 EGF domain – biochemical, small-molecule microarray, 635 nm fluorescence, primary screen (AID 1081).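 Note: binding of the protein to compounds printed on small-molecule microarray slides.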 The settings on record: higher = more signal.
A short description of assay [8]: FRG1 expression reporter modulators in myotubes – cell-based, C2C12 myotubes, firefly/Renilla luciferase, luminescence, FRG1 inhibition for FSHD, primary screen (AID 1084). As to conditions: FRG1 promoter luciferase, higher = more signal, called active from +8 up or from −8 down.
Assay [9] is described as follows: small molecules captured by biotinylated probe aFST – biochemical, small-molecule microarray, fluorescence 635/667, stem cell growth factor project, primary screen (AID 1086).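 Note: score merges 667 nm fluorescence with signal-to-noise of each printed compound spot.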 The settings on record: higher = more signal.
Assay [10] is described as follows: binders of probe aHhip on microarray, primary screen, stem cell growth factor project, biochemical, small-molecule microarray, fluorescence 635/667 (AID 1087).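 Note: score merges spot fluorescence at 667nm with spot signal to noise ratio.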 The settings on record: higher = more signal.

Sequence of Pro-neuregulin-1, membrane-bound isoform (Homo sapiens) (Q02297 whole entry, looked up, the tested form may be a part, canonical isoform): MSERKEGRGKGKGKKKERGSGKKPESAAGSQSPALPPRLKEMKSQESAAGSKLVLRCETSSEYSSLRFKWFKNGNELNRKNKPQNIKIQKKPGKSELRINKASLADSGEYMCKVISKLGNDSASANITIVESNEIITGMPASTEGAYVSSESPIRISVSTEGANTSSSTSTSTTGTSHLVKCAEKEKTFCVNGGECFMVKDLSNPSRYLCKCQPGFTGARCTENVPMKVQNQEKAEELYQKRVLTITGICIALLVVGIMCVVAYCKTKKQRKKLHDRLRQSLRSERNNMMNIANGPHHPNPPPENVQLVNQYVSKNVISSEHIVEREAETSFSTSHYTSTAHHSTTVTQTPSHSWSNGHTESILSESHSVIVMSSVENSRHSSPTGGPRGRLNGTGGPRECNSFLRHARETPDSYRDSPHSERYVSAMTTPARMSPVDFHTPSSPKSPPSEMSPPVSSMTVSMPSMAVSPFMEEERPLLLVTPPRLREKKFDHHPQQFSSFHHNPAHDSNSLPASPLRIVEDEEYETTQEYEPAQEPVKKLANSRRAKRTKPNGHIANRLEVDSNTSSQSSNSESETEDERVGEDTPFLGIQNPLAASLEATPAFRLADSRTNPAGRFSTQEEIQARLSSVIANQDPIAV
Sequence of Neurogenic locus notch homolog protein 2 (Homo sapiens) (Q04721 whole entry, looked up, canonical isoform): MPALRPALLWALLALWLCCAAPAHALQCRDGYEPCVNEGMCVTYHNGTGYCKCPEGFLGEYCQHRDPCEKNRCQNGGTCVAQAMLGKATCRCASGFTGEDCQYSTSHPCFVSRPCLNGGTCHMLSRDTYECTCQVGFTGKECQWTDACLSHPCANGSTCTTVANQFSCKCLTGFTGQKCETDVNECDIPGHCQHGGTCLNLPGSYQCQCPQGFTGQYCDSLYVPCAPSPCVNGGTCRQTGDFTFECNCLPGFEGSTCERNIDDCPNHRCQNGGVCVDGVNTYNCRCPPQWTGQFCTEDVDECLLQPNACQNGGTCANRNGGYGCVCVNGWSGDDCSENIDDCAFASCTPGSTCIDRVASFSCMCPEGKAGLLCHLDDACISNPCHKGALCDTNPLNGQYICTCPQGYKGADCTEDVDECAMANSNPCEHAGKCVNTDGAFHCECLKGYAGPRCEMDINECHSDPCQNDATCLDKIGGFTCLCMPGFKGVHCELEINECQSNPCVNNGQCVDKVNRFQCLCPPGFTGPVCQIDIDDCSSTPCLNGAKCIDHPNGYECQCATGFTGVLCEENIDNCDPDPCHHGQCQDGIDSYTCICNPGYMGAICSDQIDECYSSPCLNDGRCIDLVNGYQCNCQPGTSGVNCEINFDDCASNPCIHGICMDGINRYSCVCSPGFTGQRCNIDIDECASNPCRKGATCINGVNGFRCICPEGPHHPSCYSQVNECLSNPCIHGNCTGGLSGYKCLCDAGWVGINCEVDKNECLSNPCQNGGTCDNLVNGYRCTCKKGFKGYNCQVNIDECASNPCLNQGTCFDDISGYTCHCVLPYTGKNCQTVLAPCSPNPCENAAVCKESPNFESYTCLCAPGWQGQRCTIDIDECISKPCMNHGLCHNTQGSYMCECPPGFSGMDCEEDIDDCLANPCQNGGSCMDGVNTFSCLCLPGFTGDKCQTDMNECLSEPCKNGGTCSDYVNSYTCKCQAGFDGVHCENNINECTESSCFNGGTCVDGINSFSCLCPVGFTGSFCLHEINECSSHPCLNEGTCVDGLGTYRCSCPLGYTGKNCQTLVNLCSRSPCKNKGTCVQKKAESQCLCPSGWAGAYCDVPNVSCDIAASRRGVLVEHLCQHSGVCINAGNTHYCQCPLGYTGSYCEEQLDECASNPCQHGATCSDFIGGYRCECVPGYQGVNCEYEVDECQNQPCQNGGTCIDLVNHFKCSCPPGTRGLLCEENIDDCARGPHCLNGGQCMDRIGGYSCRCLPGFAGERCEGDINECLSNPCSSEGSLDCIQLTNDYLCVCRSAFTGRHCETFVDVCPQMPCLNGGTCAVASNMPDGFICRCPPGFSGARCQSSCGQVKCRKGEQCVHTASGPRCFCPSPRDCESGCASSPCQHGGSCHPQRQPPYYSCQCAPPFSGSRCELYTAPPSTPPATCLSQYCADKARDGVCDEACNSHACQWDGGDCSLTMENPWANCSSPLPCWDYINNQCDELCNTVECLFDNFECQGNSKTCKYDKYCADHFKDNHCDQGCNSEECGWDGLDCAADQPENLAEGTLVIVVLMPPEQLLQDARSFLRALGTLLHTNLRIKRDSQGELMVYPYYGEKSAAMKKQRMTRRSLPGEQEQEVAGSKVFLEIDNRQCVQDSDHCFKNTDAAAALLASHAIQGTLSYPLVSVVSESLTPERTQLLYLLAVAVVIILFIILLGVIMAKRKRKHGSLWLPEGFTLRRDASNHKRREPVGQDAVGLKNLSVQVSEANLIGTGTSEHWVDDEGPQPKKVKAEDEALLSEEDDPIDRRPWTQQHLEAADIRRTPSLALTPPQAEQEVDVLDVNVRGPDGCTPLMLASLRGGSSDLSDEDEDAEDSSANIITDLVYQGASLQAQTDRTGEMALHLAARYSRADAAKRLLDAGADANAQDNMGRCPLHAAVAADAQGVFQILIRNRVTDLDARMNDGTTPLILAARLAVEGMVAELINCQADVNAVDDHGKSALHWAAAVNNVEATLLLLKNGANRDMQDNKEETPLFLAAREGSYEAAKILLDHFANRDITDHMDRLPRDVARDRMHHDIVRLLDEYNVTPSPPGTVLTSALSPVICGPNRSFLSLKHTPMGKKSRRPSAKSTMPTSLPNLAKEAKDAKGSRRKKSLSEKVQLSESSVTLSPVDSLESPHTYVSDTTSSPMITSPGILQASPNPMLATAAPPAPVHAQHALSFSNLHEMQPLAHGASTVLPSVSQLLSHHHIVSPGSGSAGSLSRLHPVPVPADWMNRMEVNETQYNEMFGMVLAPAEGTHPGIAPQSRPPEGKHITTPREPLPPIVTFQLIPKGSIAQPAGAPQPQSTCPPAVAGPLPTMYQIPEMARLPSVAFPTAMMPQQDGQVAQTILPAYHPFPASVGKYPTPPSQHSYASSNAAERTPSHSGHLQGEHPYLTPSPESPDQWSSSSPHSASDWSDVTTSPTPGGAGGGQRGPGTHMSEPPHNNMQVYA

Consider `CN(C)CCCN1C(=O)[C@@]2(Cc3ccccc31)c1ccccc1C(=O)N(Cc1ccccc1)[C@H]2c1ccc(CO)cc1`, for which the composite z-score is -0.0277 in assay [1]; 0.115 in assay [2]; -0.0861 in [3]; -0.492 in assay [4]; -0.639 in assay [5]; 0.466 in [6]. For the same molecule, the composite z-score in assay [7] is -0.226; in assay [9] it was 1.02; in assay [10] it was -0.0994. In assay [8], the z-score was 0.878 (inactive).

As to `COc1cc(C(O)C2C=CC3C(=O)N(C)C(=O)C3N2NC(=O)OC(C)(C)C)cc(OC)c1OC` (stereo not given), the composite z-score was 0.425 in assay [1]; -0.27 in assay [2]; 0.265 in assay [3]; 0.469 in [4]; 1.38 in assay [5]; 2.13 in [6]. Besides, the composite z-score is 1.38 in assay [7], 0.935 in [9] and 0.122 in [10]. In addition, the z-score in [8] was -0.167 (inactive).

For `COc1ccc(CCNC(=O)[C@@H]2c3ccccc3C(=O)N(Cc3ccccc3)[C@H]2c2ccc(CO)cc2)cc1`, the composite z-score in assay [1] is 0.262; in assay [2], 1.24; in assay [3], -0.0866; in assay [4] it was -0.101; in assay [5] it was -0.117; in assay [6] it was -0.0744. For the same molecule, the composite z-score in assay [7] is 1.2; in assay [9] it was 0.0887; in assay [10] it was 3.74. The z-score in [8] is -2.26 (inactive).

Regarding `O=C1O[C@H](c2ccccc2)[C@H](c2ccccc2)N2[C@H]1[C@@H](C(=O)N1CCCCCCC1)[C@]1(C(=O)Nc3ccc(C#CCCO)cc31)[C@H]2c1ccc(OCCO)cc1`, the composite z-score amounted to 3.51 in assay [1]; 2.79 in [2]; 0.972 in assay [3]; 1.49 in [4]; 1.76 in [5]; 2.84 in assay [6]. Also, the composite z-score in [7] was 1.35; in assay [9], 3.33; in assay [10] it was 2.53. Further, in assay [8], the z-score was -0.409 (inactive).

Turning to `CN1C(=O)C2C=CC(C(O)C3CCCCC3)N(N(c3ccccc3)c3ccccc3)C2C1=O` (stereo not given), the composite z-score is 1.61 in [1]; -0.277 in assay [2]; 0.182 in assay [3]; -0.122 in [4]; -0.112 in assay [5]; 1.12 in assay [6]. Further, the composite z-score in assay [7] was 0.659; in [9] it was 0.236; in assay [10] it was -0.183. Moreover, the z-score in assay [8] is -0.158 (inactive).

On to `CC(C)C[C@@H]1NC(=O)[C@@H]2C[C@H](C(=O)NCCCC[N+](C)(C)C)[C@H](c3cccc(OCCO)c3)N2C1=O`, for which the composite z-score in [1] is 0.157; in [2], 1.09; in assay [3] it was -0.0784; in assay [4], -0.0155; in assay [5], -0.884; in assay [6] it was 1.05. For the same molecule, the values for the composite z-score in [7], in assay [9] and in assay [10] were 1.12, 0.496 and 0.595, respectively. Also, the z-score in assay [8] was 0.14 (inactive).

Consider `COc1ccc(C(=O)Nc2ccc(CN3C(=O)[C@@]4(O[C@@H](CC(=O)N5Cc6ccccc6C[C@H]5CO)[C@H]([Si](C)(C)c5ccc(OC)cc5)[C@H]4C)c4ccccc43)cc2)cc1`, for which the composite z-score was -0.313 in assay [1]; 0.17 in [2]; 0.0275 in assay [3]; 0.158 in [4]; -0.0395 in assay [5]; 0.822 in assay [6]. Also, the composite z-score in assay [7] was 1.1; in assay [9] it was 0.185; in assay [10], -0.173. In addition, the z-score in assay [8] is -4.29 (inactive).

Turning to `O=C(O)[C@@]1(Cc2ccccc2)COC(c2ccc(OCCCO)cc2)=N1`, the composite z-score was 0.805 in assay [1]; -0.24 in [2]; -0.0886 in [3]; -0.24 in [4]; -0.287 in assay [5]; 1.19 in assay [6]. Further, the composite z-score is 1.2 in assay [7], 0.519 in assay [9] and -0.0994 in [10]. In addition, the z-score in assay [8] is 0.809 (inactive).

Take `COCCCNC(=O)[C@@]1(Cc2ccccc2I)c2ccccc2C(=O)N(Cc2ccccc2Cl)[C@H]1c1ccc(CO)cc1`: the composite z-score in assay [1] is -0.196; in assay [2] it was 0.229; in assay [3] it was -0.0686; in assay [4], 0.293; in [5], 0.153; in assay [6], 1.3. Further, the figures for the composite z-score in [7], in assay [9] and in [10] were 1.13, -0.211 and -0.156, respectively. Also, in assay [8], the z-score is -1.21 (inactive).

Regarding `CN(C)CCCC[C@@H]1NC(=O)[C@H]2C[C@@H](C(=O)NCCCCCCNC(=O)CS)[C@@H](c3ccc(O)cc3)N2C1=O`, the composite z-score was 0.0462 in assay [1]; 0.576 in assay [2]; -0.116 in [3]; 0.165 in assay [4]; -0.549 in [5]; 0.848 in assay [6]. Further, the composite z-score in assay [7] was 1.11; in assay [9], -0.337; in assay [10], -0.125. Also, the z-score in assay [8] is 1.15 (inactive).

`NC(=O)NCC#Cc1ccc2c(c1)[C@]1(C(=O)N2)[C@H](c2ccc(O)cc2)N2[C@H](c3ccccc3)[C@H](c3ccccc3)OC(=O)[C@H]2[C@@H]1C(=O)NC[C@H](O)c1ccccc1`: the composite z-score in assay [1] is 1.38; in assay [2] it was -1.23; in assay [3], -0.132; in assay [4] it was -1.17; in [5], -1.17; in [6] it was 0.831. In addition, the composite z-score in [7] is -0.18; in assay [9] it was -0.268; in assay [10], 0.172. In assay [8], the z-score was -0.0208 (inactive).

With `C=CCOC(=O)[C@@H]1[C@H]2C(=O)O[C@H](c3ccccc3)[C@H](c3ccccc3)N2[C@H](c2ccc(OCCOC(=O)[C@H]3C[C@H]4C(=O)N[C@@H](Cc5ccccc5)C(=O)N4[C@H]3c3cccc(OCCO)c3)cc2)[C@@]12C(=O)Nc1ccc(I)cc12`, the composite z-score is 0.014 in assay [1]; 0.548 in assay [2]; -0.0512 in assay [3]; 0.957 in [4]; 1.09 in assay [5]; 0.0935 in [6]. Besides, the composite z-score in assay [7] is 1.31; in assay [9], 0.56; in assay [10] it was -0.186. In [8], the z-score was 2.41 (inactive).

As for `Cc1ccc(N2C(=O)c3ccccc3[C@](C)(C(=O)NC(C)C)[C@@H]2c2ccc(CO)cc2)nc1`, the composite z-score in assay [1] was 1.57; in assay [2], -1.06; in [3] it was -0.254; in assay [4], -1.11; in [5] it was -1.61; in assay [6] it was -1.55. Further, the composite z-score is 0.787 in assay [7], -0.927 in assay [9] and 0.119 in [10]. Moreover, the z-score in [8] was -0.0923 (inactive).

For the molecule `COCCOC(=O)N1C(=O)[C@@]2(c3cc(C#CCC(C(=O)OC)C(=O)OC)ccc31)[C@H](C(=O)N1CCCCCCC1)[C@H]1C(=O)O[C@H](c3ccccc3)[C@H](c3ccccc3)N1[C@@H]2c1ccc(O)cc1`, the composite z-score in assay [1] is 2.64; in [2] it was 0.745; in assay [3] it was 0.146; in assay [4] it was 0.344; in assay [5], 1.26; in assay [6], 1.33. The composite z-score in assay [7] turned out to be 1.25; in assay [9] it was 2.37; in assay [10], 0.801. Further, the z-score in [8] is 0.741 (inactive).

Regarding `C=CCOc1ccc([C@@H]2CC=C(C(=O)OCC)[C@H](c3cccc(Br)c3)N2S(=O)(=O)c2ccc(C)cc2)cc1`, the composite z-score in [1] is 0.474; in [2], -0.229; in [3] it was -0.0901; in assay [4], -0.0763; in [5] it was -0.672; in [6], 0.866. Further, the composite z-score was 0.0455 in [7], 0.176 in [9] and -0.3 in assay [10]. Moreover, the z-score in [8] was -4.03 (inactive).

For `Cc1ccc(S[C@]2(C(=O)NCCN3CCOCC3)CC(=O)N(C3Cc4ccccc4C3)[C@@H]2c2ccc(CO)cc2)cc1`, the composite z-score is -0.108 in assay [1]; 1.32 in assay [2]; -0.0825 in assay [3]; -0.168 in assay [4]; -0.746 in assay [5]; 1.72 in assay [6]. The results for the composite z-score in [7], in [9] and in assay [10] were 1.27, 0 and -0.0994, respectively. Moreover, the z-score in assay [8] was -0.611 (inactive).
